Source: PubChem BioAssay (Tox21)
Inconclusive results are not listed. Active and inactive are the calls of the source. Unless noted, the call rests on the fitted dose curve; in most records, active means well fitted curve in the direction sought with a large enough effect in the repeat runs; inconclusive means weak or mixed curves; inactive means no such curve, though single readings can be large; an effect the other way counts as inactive or inconclusive.

Key:
[1] = qHTS RealTime-Glo MT Cell Viability Assay in HEK293 cells - 24 hour (AID 1224886); conditions: RealTime-Glo luminescence; series mostly up to 76.8 µM; further: top concentration of the series differs between compounds; nearly all actives have a fitted effect of over 50% in size
Procedure, shortened: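 Quantitative high-throughput screen of the Tox21 10K library in HEK293: cells and RealTime-Glo reagents plated together, compound added at 5 h, luminescence monitored through 40 h at 37 C.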

[2] = qHTS RealTime-Glo MT Cell Viability Assay in HEK293 cells - 8 hour (AID 1224887); conditions: RealTime-Glo luminescence; series mostly up to 76.8 µM; further: top concentration of the series differs between compounds; nearly all actives have a fitted effect of over 50% in size
Procedure, shortened: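 Luminescence, which tracks viable cell number through reduction of the prosubstrate to a NanoLuc substrate, was read over continuous 37 C culture. Cells (600/well) were premixed with reagent and rested 5 h before 23 nL of compound in DMSO was pinned.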

[3] = A CellTox Green Cytotoxicity Assay to monitor cytotoxicity in HEK293 cells - 16 hour (AID 1224888); conditions: CellTox Green fluorescence; series mostly up to 76.8 µM; further: nearly all actives have a fitted effect of over 35% in size
Procedure, shortened: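 Fluorescence from a DNA-binding dye excluded by viable cells was measured repeatedly in the same HEK293 wells (600 cells/well) during continuous compound exposure at 37 C. Each assay gives one read point: 0, 8, 16, 24, 32 or 40 h.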

[4] = qHTS RealTime-Glo MT Cell Viability Assay in HepG2 cells - 0 hour (AID 1224889); conditions: RealTime-Glo luminescence; series mostly up to 76.8 µM; further: nearly all actives have a fitted effect of over 50% in size
Procedure, shortened: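 Compound treatment began 5 h after plating HepG2 cells (600/well) with NanoLuc luciferase and prosubstrate. Plates stayed at 37 C for 40 h; luminescence was captured at six time points, 0 h through 40 h.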

[5] = A CellTox Green Cytotoxicity Assay to monitor cytotoxicity in HepG2 cells - 8 hour (AID 1224890); conditions: CellTox Green fluorescence; series mostly up to 76.8 µM; further: nearly all actives have a fitted effect of over 45% in size
Procedure, shortened: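 Real-time cytotoxicity: fluorescence of a cell-impermeant cyanine dye binding DNA of dead HepG2 cells, measured repeatedly (0–40 h) during compound exposure at 37 C. Cells seeded 600/well with reagent, dosed after 5 h.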

[6] = qHTS assay to identify small molecule antagonists of the estrogen receptor alpha (ER-alpha) signaling pathway using the BG1 cell line in the presence of 0.1 nM 17-beta-estradiol - cell viability counter screen (AID 1259241); conditions: VM7Luc4E2 (BG1) viability, CellTiter-Fluor protease, 22 h, 0.1 nM estradiol agonist added; series mostly up to 92.4 µM; further: nearly all actives have a fitted effect of over 40% in size
Procedure, shortened: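 VM7Luc4E2 cells (endogenous ER-alpha, 4×ERE-luciferase), hormone-starved 5 days in charcoal-stripped FBS, were treated with compounds plus 0.1 nM 17beta-estradiol for 22 hr at 37C; viability read in same wells as CellTiter-Fluor live-cell protease fluorescence.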

[7] = qHTS assay to identify small molecule antagonists of the androgen receptor (AR) signaling pathway using the MDA cell line in the presence of 0.5 nM R1881 - cell viability counter screen (AID 1259242); conditions: MDA-kb2 viability, CellTiter-Fluor protease fluorescence, 16 h; series mostly up to 92.4 µM; further: nearly all actives have a fitted effect of over 45% in size
Procedure, shortened: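 Live-cell protease activity was measured by CellTiter-Fluor fluorescence after 30 min. Before that, MDA-kb2 MMTV-luciferase cells had 16 hr at 37C without CO2, exposed to test compounds and 0.5 nM R1881 final.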

[8] = biological target: Estrogen receptor (Homo sapiens) (UniProt P03372); test: qHTS assay to identify small molecule antagonists of the estrogen receptor alpha (ER-alpha) signaling pathway using the BG1 cell line in the presence of 0.1 nM 17-beta-estradiol (AID 1259244); conditions: VM7Luc4E2 (BG1) ERE-luciferase, antagonist mode, 0.1 nM E2, 22 h; series mostly up to 92.4 µM; further: nearly all actives have a fitted effect of over 50% in size
Procedure, shortened: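 Luciferase luminescence (ONE-Glo, 30 min at room temperature) was read after 22 hr at 37C exposure to compounds plus 17beta-estradiol at 0.1 nM final. Cells were VM7Luc4E2 with endogenous ER-alpha and an ERE-driven luciferase, pre-cultured 5 days in hormone-depleted medium.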

[9] = qHTS assay to identify small molecule HDAC inhibitors (AID 1259364); conditions: HCT-116 HDAC-Glo I/II luminescence, 2 h; series mostly up to 92.4 µM; further: top concentration of the series differs between compounds; nearly all actives have a fitted effect of over 45% in size
Procedure, shortened: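 Luminescence read after 30 min room-temperature HDAC-Glo incubation measures cellular class I/II HDAC activity. Compounds were applied for 2 hr at 37 C to HCT-116 wild-type cells seeded the day before.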

[10] = qHTS assay to identify small molecule HDAC inhibitors - cell viability counter screen (AID 1259365); conditions: HCT-116 viability, CellTiter-Glo ATP luminescence, 2 h; series mostly up to 92.4 µM; further: nearly all actives have a fitted effect of over 50% in size
Procedure, shortened: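 Wild-type HCT-116 cells were seeded at 1,500 per well, incubated overnight at 37 C, then exposed to compounds in DMSO for 2hr. Viability was read by CellTiter-Glo luminescence after 30min at room temperature.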

[11] = qHTS assay to identify small molecule agonists of the sonic hedgehog signaling (Shh) pathway - cell viability counter screen (AID 1259366); conditions: NIH/3T3 Gli1-Luc viability, CellTiter-Fluor, 24 h; series mostly up to 92.4 µM; further: nearly all actives have a fitted effect of over 50% in size
Procedure, shortened: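 NIH/3T3-derived 3T3 Gli1-Luc cells (stable Gli1-responsive firefly luciferase reporter) were seeded, rested 4 hr at 37 C/5% CO2, then exposed to compounds in DMSO for 24 hr; viability was read by CellTiter-Fluor fluorescence in the same wells.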

[12] = qHTS assay to identify small molecule agonists of the sonic hedgehog signaling (Shh) pathway (AID 1259368; calls by dose curve; further: nearly all actives have a fitted effect of over 15% in size); conditions: NIH/3T3 Gli1-Luc reporter, luciferase, 24 h; series mostly up to 92.4 µM
Procedure, shortened: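 Luminescence was read after 30 min at room temperature with luciferase reagent. Before that, 3T3Gli1-Luc cells (NIH/3T3 clone, stable Gli1-Luc reporter; 2,000/well) were exposed to compounds for 24 hr at 37C, 5% CO2, compounds being added 4 hr post-plating.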

[13] = qHTS assay to identify small molecule antagonists of the sonic hedgehog signaling (Shh) pathway (AID 1259369; calls by dose curve; further: nearly all actives have a fitted effect of over 45% in size); conditions: NIH/3T3 Gli1-Luc reporter, Shh antagonist, luminescence 24 h; series mostly up to 92.4 µM
Procedure, shortened: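 Antagonist mode: compound added to 3T3 Gli1-Luc cells followed by conditioned-medium stimulation, 24 h at 37 C, 5% CO2. Inhibition taken as loss of Gli1-driven luciferase luminescence.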

[14] = qHTS assay to identify small molecule agonists of the androgen receptor (AR) signaling pathway in the presence of an antagonist - cell viability counter screen (AID 1259379); conditions: MDA-kb2 viability, CellTiter-Fluor, 16 h; series mostly up to 92.4 µM;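 further: MDA-kb2 human breast cancer cells carrying an MMTV luciferase reporter; nearly all actives have a fitted effect of over 25% in size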
Procedure, shortened: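 Cytotoxicity counter-screen run in the same wells as the nilutamide-challenged (3.0 µM final) AR agonist assay in MDA-kb2 cells. Compounds tested at 15 concentrations for 16 h, 37 °C without CO2; CellTiter-Fluor fluorescence read.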

[15] = qHTS assay to identify small molecule agonists of the estrogen receptor beta (ER-beta) signaling pathway - cell viability counter screen (AID 1259380); conditions: ER-beta-bla HEK293T viability, CellTiter-Glo luminescence, 16 h; series mostly up to 92.4 µM; further: nearly all actives have a fitted effect of over 30% in size
Procedure, shortened: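 Cell viability counter screen: CellTiter-Glo luminescence (30 min, room temperature) measured in the same wells as the beta-lactamase readout, after 16 hr compound exposure at 37C of ER-beta-bla HEK293T cells in 2% charcoal-stripped FBS medium.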

[16] = qHTS assay to identify small molecule antagonists of the sonic hedgehog signaling (Shh) pathway - cell viability counter screen (AID 1259367); conditions: NIH/3T3 Gli1-Luc viability, CellTiter-Fluor, 24 h; series mostly up to 92.4 µM; further: nearly all actives have a fitted effect of over 55% in size
Procedure, shortened: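 Fluorescence read-out (CellTiter-Fluor, 1 hr at 37C) taken after 23 hr compound treatment of 3T3 Gli1-Luc cells stimulated with conditioned medium. Cells were seeded at 2,000 per well and pre-incubated 4 hr.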

[17] = biological target: Estrogen receptor beta (Homo sapiens) (UniProt Q92731); test: qHTS assay to identify small molecule agonists of the estrogen receptor beta (ER-beta) signaling pathway (AID 1259377; active means well fitted activation curve with a large enough effect in the signal ratio in the repeat runs, not every such curve was filed as active; the % refers to the signal ratio); conditions: ER-beta-UAS-bla HEK293T, beta-lactamase FRET ratio, 16 h; series mostly up to 92.4 µM
Procedure, shortened: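 ER-beta-UAS-bla HEK293T (GripTite) cells carrying a UAS-driven beta-lactamase reporter, in medium with 2% charcoal-stripped FBS, were exposed to compounds for 16 hr at 37C; LiveBLAzer B/G FRET substrate was then added and fluorescence read after 2 hours at room temperature.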

[18] = biological target: Estrogen receptor beta (Homo sapiens) (UniProt Q92731); test: qHTS assay to identify small molecule antagonists of the estrogen receptor beta (ER-beta) signaling pathway (AID 1259378; active means well fitted inhibition curve with a large enough effect in the signal ratio in the repeat runs, not every such curve was filed as active; the % refers to the signal ratio); conditions: ER-beta-UAS-bla HEK293T, beta-lactamase FRET ratio, 16 h; series mostly up to 92.4 µM
Procedure, shortened: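 ER-beta-UAS-bla HEK293T cells in 2% charcoal-stripped FBS medium treated with compound plus 1nM final 17-beta-estradiol for 16 hr at 37C. Beta-lactamase reporter read by FRET substrate fluorescence after 2 hours at room temperature.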

[19] = qHTS assay to identify small molecule phospholipidosis (PLD) inducers (AID 1259344; active means well fitted curve in the direction sought with a large enough effect; an effect the other way counts as inactive or inconclusive); conditions: HepG2 phospholipidosis, LipidTOX Red imaging, 24 h; series mostly up to 38.3 µM
Procedure, shortened: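 Read-out is LipidTOX Red fluorescence (ex 595/em 615) imaged in HepG2 cells after 24 h compound exposure at 37 C, with Hoechst nuclear counterstain (ex 352/em 461) allowing per-cell normalisation.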

Measured: Potency

Chain of Estrogen receptor (Homo sapiens) (P03372 whole entry, looked up): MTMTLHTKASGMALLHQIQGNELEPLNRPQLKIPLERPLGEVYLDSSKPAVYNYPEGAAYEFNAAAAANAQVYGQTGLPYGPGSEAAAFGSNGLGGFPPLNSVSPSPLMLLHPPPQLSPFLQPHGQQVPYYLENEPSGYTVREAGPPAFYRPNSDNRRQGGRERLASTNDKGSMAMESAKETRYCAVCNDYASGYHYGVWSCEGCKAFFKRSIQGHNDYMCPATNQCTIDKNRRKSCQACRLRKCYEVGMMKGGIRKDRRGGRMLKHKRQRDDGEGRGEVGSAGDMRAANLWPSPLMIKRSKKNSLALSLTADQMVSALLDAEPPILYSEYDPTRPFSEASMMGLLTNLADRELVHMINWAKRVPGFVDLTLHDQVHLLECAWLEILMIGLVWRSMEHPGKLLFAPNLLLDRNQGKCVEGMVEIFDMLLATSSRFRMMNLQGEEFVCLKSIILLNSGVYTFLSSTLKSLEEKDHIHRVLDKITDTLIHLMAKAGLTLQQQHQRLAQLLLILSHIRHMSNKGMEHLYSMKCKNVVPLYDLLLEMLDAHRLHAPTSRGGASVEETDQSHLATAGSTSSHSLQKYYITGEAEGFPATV
Chain of Estrogen receptor beta (Homo sapiens) (Q92731 whole entry, looked up): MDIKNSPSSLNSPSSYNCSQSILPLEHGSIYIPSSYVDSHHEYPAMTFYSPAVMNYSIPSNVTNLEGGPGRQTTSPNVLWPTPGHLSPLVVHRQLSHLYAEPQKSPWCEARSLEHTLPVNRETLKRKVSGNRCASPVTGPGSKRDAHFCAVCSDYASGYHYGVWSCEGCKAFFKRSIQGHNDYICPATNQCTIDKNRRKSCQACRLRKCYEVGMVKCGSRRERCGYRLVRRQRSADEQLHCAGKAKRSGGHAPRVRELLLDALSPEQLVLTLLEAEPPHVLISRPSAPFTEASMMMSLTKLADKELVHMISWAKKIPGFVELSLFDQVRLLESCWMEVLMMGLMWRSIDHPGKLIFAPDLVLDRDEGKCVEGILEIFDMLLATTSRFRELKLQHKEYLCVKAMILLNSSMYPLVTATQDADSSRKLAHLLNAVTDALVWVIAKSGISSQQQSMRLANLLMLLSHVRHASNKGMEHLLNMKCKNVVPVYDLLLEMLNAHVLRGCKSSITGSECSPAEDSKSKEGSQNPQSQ

C[N+](C)(C)CC(O)CCl (stereo not drawn)
not listed: [16] | [17] | [18] | [19]
inactive: all other assays above

C[CH2][Ge]([Cl])([CH2]C)[CH2]C
not listed: [8] | [13] | [15] | [19]
inactive: all other assays above

CCCCCCCCC(=O)OCC
not listed: [13] | [18] | [19]
inactive: all other assays above

CC(C)(C)c1ccc(C=O)cc1
not listed: [12] | [18] | [19]
inactive: all other assays above

O=C1NC2NC(=O)NC2N1 (stereo not drawn)
not listed: [5] | [8] | [15] | [19]
inactive: all other assays above

C=C(C)C(=O)OCCCCCCOC(=O)C(=C)C
not listed: [5] | [8] | [17] | [18] | [19]
inactive: all other assays above

O=C(O)c1c(Cl)ccc(Cl)c1Cl
not listed: [5] | [17] | [18] | [19]
inactive: all other assays above

CCCCCCCCCCCCOC(C)=O
not listed: [8] | [13] | [19]
inactive: all other assays above

CCCCCCCCCOCC1CO1 (stereo not drawn)
not listed: [8] | [12] | [19]
inactive: all other assays above

CCCCCN(CCCOC)C(=O)C(CCC(=O)O)NC(=O)c1ccc(Cl)c(Cl)c1 (stereo not drawn)
not listed: [5] | [19]
inactive: all other assays above

CO/N=C(/C(=O)N[C@@H]1C(=O)N2C(C(=O)O)=C(Cn3nnc(C)n3)CS[C@H]12)c1csc(N)n1
not listed: [5] | [8] | [11]
inactive: all other assays above

CC(=O)OC(C)(C)Cc1ccccc1
not listed: [8] | [13] | [17] | [18] | [19]
inactive: all other assays above

NS(=O)(=O)c1cc2c(cc1Cl)NC(CC1CCCC1)NS2(=O)=O (stereo not drawn)
not listed: [5] | [8]
inactive: all other assays above

O=c1cc(O)c(Cl)c[nH]1
not listed: [5] | [8] | [13] | [18]
inactive: all other assays above

CC1(N)CCC(C(C)(C)N)CC1 (stereo not drawn)
not listed: [8] | [12] | [16] | [18] | [19]
inactive: all other assays above

CC(C)CCCC(C)CC=O (stereo not drawn)
not listed: [5] | [19]
inactive: all other assays above
